KDM5B inhibitor – blocks human KDM5B histone demethylase activity | Q9UGL1 | KDM5B demethylase, FDH-coupled NADH fluorescence (FDH is formaldehyde dehydrogenase) | Potency, µM (highest dose often 57.7 µM), actives largely listed as inhibitors | actives 2.6% (n = 220,000) | AID 1347165; active = well fitted inhibition curve with a large enough effect; inconclusive = small, poorly fitted or top-dose-only effect; inactive = no such curve, though single readings can be large or run the other way; also: potency is read from the fitted curve at half-maximal effect; 0% is about no effect; nearly all actives have a fitted effect of over 70% in size
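Compound dilutions met 200 nM (final) KDM5BΔAP for 10 min at room temperature before substrate addition. The substrate mix held 12.5 µM H3K4me3 with cofactors 25 µM α-ketoglutarate and 50 µM Fe²⁺. NADH signal gain over 30 min defined activity.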
IP6K1 inh – inhibitors of human IP6K1; Q92551; activity change, % (series mostly up to about 58 µM); AID 1645851; actives 0.81% (n = 140,000); IP6K1 kinase, ADP-Glo luminescence, 2 h; stronger effect = lower value; in the data active = activity change below about -25%; also: % is scaled to controls: 0 for no effect and ±100 for the full control effect
Target sequence (Q92551 whole entry, looked up): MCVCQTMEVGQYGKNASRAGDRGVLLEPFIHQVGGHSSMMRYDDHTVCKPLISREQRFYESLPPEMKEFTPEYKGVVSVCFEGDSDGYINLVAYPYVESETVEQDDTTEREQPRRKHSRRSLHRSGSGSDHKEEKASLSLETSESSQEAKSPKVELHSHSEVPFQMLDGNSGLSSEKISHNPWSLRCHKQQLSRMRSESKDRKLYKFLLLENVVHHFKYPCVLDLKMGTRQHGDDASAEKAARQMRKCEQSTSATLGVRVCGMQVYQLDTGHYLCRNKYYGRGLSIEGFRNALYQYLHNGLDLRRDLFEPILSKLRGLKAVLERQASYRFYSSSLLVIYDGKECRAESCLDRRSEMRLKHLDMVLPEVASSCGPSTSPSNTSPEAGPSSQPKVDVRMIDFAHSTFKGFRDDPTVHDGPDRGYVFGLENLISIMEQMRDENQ
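ADP-Glo luminescence measures ADP made by human IP6K1 during a 2 h RT reaction with ATP/IP6 (mix at 1.3 mM/130 uM); top library doses 57.5 and 19.1 uM final.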
* marks the source's active call; other numbers are inactive results; i = inactive; ? = inconclusive; nt = not tested or not shown. Hits are enriched below; roughly 2.7% of the tested compounds scored in any of these assays.

SMILES	KDM5B inhibitor	IP6K1 inh
COC(=O)N1CC(CN2C(=O)c3c(c(C)nn3-c3ccccc3)C2C2CC2)C1 (stereo unspecified)	nt	6.2
O=C(Cc1ccc(F)cc1)N1CCC(C(=O)N2CCC(c3ccccc3)CC2)CC1	nt	24.8
N#Cc1ccccc1CN1CCCCCCNC(=O)[C@@H]2C[C@@H](C(=O)N3CCc4ccccc4C3)C[C@@H]21	20µM*	-4.7
CC(C)S(=O)(=O)NCC1Cn2cccc2CN1Cc1ccccc1 (stereo unspecified)	?	-10.9
O/N=C/c1cn(-c2ccccc2)nc1-c1ccncc1	i	nt
Cc1ccccc1C(=O)NC(c1ccc(Cl)cc1)c1cccnc1 (stereo unspecified)	i	nt
Cn1nnnc1C1CCCN(C(=O)C2CCCC2)C1 (stereo unspecified)	28.2µM*	-11.2
O=C(O)COc1ccc(S(=O)(=O)Nc2ccc(Cl)c(Cl)c2)cc1	i	nt
C=CCOc1ccc(C(=O)Nc2cccc(F)c2)cc1	i	nt
O=C(NCCc1ccc(Cl)cc1)c1nc(-c2ccccc2)c2ccccn12	28.2µM*	9.2
O=C(NCc1nnc2c(-c3nc(C4CC4)no3)cccn12)c1cc(F)ccc1Cl	28.2µM*	-7.4
Cn1ccc2c(C(=O)NCc3cccnc3)nc(-c3ccc(F)cc3)cc21	i	-2.1
Cc1ccccc1N(C)C1CN([S+](=O)([O-])c2cccc(C(F)(F)F)c2)C1	?	4.2
O=C(Nc1cccc(Cl)c1)C1CN(c2ccnc3ccnn23)C1	nt	11.3
CC(C)CCCNCCNC(=O)/C=N/O	i	nt
CCOc1ccc(-c2nc(C3CC(=O)N(Cc4ccccc4OC)C3)no2)cc1 (stereo unspecified)	i	-1.0
Cc1oc2cc(OC(C)C(=O)Nc3ccc4c(c3)OCO4)ccc2c(=O)c1-c1ccccc1 (stereo unspecified)	i	nt
COCCNc1ncccc1-c1noc([C@@H]2CCCN2C2CCC2)n1	31.6µM*	-11.8
COc1cccc(CNC(=O)c2ccc(-c3ccc(N4CCSCC4)nc3)cc2)c1	i	-3.5
COC(=O)C1=C(C)N=C2SC=C(CC(=O)NCc3ccccc3)N2C1c1ccccc1C (stereo unspecified)	?	3.1
CC(=O)c1cccc(NC(=O)c2ccc3c(=O)n(-c4ccccc4F)cnc3c2)c1	i	nt
C=CCNC(=O)NC(=O)CN(CC1CCOC1)C1CC1 (stereo unspecified)	i	nt
Cc1ccc(NC(=O)Nc2cc3c(cc2Oc2ccccc2)n(C)c(=O)n3C)c(Cl)c1	i	nt
COc1ccc2c(c1OC)C(=O)OC2Nc1nc(-c2ccc(Br)cc2)cs1 (stereo unspecified)	i	nt
Cc1nc(CN2C[C@H](C(=O)N3CCN(c4ccccn4)CC3)C[C@@H]2c2ccc(F)cc2)cs1	28.2µM*	-2.9
SMILES	KDM5B inhibitor	IP6K1 inh
COCC(=O)NC[C@H]1CCN(Cc2ccc(C#N)cc2)C[C@H]1N(C)C	17.8µM*	11.8
Cc1ccc(C(=O)NC2CCCN(c3nc4ncccc4o3)C2)cc1 (stereo unspecified)	?	10.4
O=c1c2nc(-c3ccccc3)ccc2ncn1Cc1ccccn1	39.8µM*	18.4
CC(C)c1ccc(OCc2nnc(SCc3csc(-c4ccccc4Cl)n3)n2C)cc1	i	nt
CCn1c(=O)c2ccnn2c2ccc(C(=O)NCc3ccccc3)cc21	?	33.4
COCC(=O)N[C@H]1CO[C@H]2[C@@H]1OC[C@@H]2Nc1nccc(-c2cccc(C#N)c2)n1	?	-11.3
COc1ccc(Cl)cc1C(=O)NCc1nnc2ccc(-c3ccccc3)nn12	25.1µM*	-3.5
Cn1nc(C2CCNC2)c2c(C(=O)N3CCC(F)CC3)cc(C3CC3)nc21 (stereo unspecified)	79.4µM*	6.0
Cn1cc2c3c(cccc31)CN(C(=O)CC(C)(C)C)CC2	31.6µM*	-2.6
COCCCNC(=O)C1(C)CN(Cc2ccccc2)Cc2ccc(Nc3ccccc3)nc21 (stereo unspecified)	?	0.0
COc1ccc2[nH]c(=O)c(CCC(=O)N3CCN(CC(C)C)CC3)cc2c1	28.2µM*	32.6
O=C(c1cccc(Cl)c1)N1Cc2ccccc2CC2(CCCN2Cc2ccncc2)C1 (stereo unspecified)	50.1µM*	-10.8
O=C(NCc1ccc(Cl)cc1)C1CCCN(c2ccnc3ccnn23)C1 (stereo unspecified)	nt	18.9
CCCCCCNC(=O)Cc1csc2nc(C)c(-c3cc(C)n(-c4ccccc4F)n3)c(=O)n12	?	-5.6
Cc1cccc2ncc(C(=O)NCc3cc4n(n3)CCCNC4)c(=O)n12	28.2µM*	13.4
COCC(=O)Nc1cc(-c2cccnc2)nn1-c1ccccc1	nt	7.1
c1ccc(Nc2cc3c(cn2)CN(Cc2ccccn2)CCN3)cc1	31.6µM*	-19.3
Cc1noc(C)c1[S+](=O)([O-])N1CCCC2(COc3ccccc3C(=O)N2)C1 (stereo unspecified)	25.1µM*	14.9
CC(C)C(=O)/C(C#N)=C\c1ccc(-c2ccccc2F)o1	i	nt
Cn1nc(C(=O)NC(CC(=O)O)c2ccccc2)c2ccccc2c1=O (stereo unspecified)	i	nt
Cc1nc2cc(-c3ccccc3)nn2c(C)c1CCC(=O)Nc1ccc(F)cc1	i	nt
O=C(C1CC(=O)N(c2n[nH]c3cccc(F)c23)C1)N1CCN(c2cccc(Cl)c2)CC1 (stereo unspecified)	?	-11.8
Cc1ccc2c(n1)N(C)[C@H](CO)CCN(CC1CCCCC1)C2	35.5µM*	-1.1
Cc1ccc(S(=O)(=O)c2nnn3c2nc(N2CCOCC2)c2ccccc23)cc1C	79.4µM*	15.0
COc1cc(F)ccc1-c1cc(C(=O)NCc2cccnc2)c2c(c1)ncn2C	35.5µM*	-3.7
SMILES	KDM5B inhibitor	IP6K1 inh
CC(C)CCNC(=O)Cn1ccn2nc3c(c2c1=O)CCCC3	20µM*	1.7
O=C(CN1CCN(C(=O)c2cc3c(s2)CN(C2CCCC2)C3)CC1)N1CCCC1	?	16.5
CC(CNC(=O)/C=C/c1ccc(C(C)(C)C)cc1)NC(=O)/C=C/c1ccc(C(C)(C)C)cc1 (stereo unspecified)	i	nt
CC1(C(=O)NCc2ccco2)CN(Cc2ccccc2)Cc2ccc(N3CCOCC3)nc21 (stereo unspecified)	15.8µM*	26.5
COc1cc(S(=O)(=O)N2CCCC2)c(OC)cc1Cl	i	nt
Cc1ccc2nc3c(n2c1)C(c1ccccc1OCCN(C)C)CC(=O)NC3 (stereo unspecified)	31.6µM*	-2.9
O=C(Cc1cccc(Cl)c1)NC1CCN(Cc2cccc(-c3ccc(F)c(F)c3)c2)CC1	nt	17.7
O=C(NCCOc1ccccc1)c1ccc2c(c1)OCCN(c1ccccc1)C2	?	-11.7
CCOc1ccc(C(=O)N2CC(COC)C3(CCNCC3)C2)cc1OCC (stereo unspecified)	i	-2.9
O=C(CN1CCN(Cc2nnc(-c3ccccc3)o2)CC1)N1CCCC1	i	nt
COc1ccc(-c2cnc(NCc3ccc(C)cc3)n2C)cc1	?	-10.9
Cc1cc(C)cc(NC(=O)C2CCCCC2)c1	i	nt
CCc1cc2c(=O)c(Oc3ccccc3)c(C(F)(F)F)oc2cc1OC(=O)c1ccccc1Cl	i	nt
